# Only some compounds are listed: those with a hit (about 21% of all), similar ones and a draw of the others.
# Shiga toxin inh: A qHTS for Small Molecule Inhibitors of Shiga Toxin | actives 9.2% (n = 290,000) | inhibition, % at 38.7 µM | Vero cells, Shiga toxin protein synthesis inhibition reporter; in the data active means inhibition mostly above about 28%, no sharp cut-off; inactive means mostly below about 43%; further: 0% is about no effect
# SARS PLpro yeast: qHTS of Yeast-based Assay for SARS-CoV PLP. S. cerevisiae expressing SARS-CoV PLpro, growth rescue. Potency, µM (titrated, usually from 32.9 µM), inactives show at the highest dose activity, positive = growth rescue, hits mostly activators. actives 0.19% (n = 330,000); further: potency means the concentration at half of the fitted maximal effect; 0% is about no effect; nearly all actives have a fitted effect of over 55% in size
# Cycloheximide cs: Cycloheximide Counterscreen for Small Molecule Inhibitors of Shiga Toxin; cell reporter, cycloheximide protein synthesis inhibition counterscreen; max response, %; actives 12% (n = 300,000); in the data active means max response mostly above about 13%, no sharp cut-off; inactive means mostly below about 14%; further: read at 38.3 µM for the half of the compounds with a filed dose; 0% is about no effect
# Pf growth 96h: Primary qHTS for delayed death inhibitors of the malarial parasite plastid, 96 hour incubation; P. falciparum luciferase reporter growth, 96 h; Potency, µM (doses to about 28.7 µM), inactives show top-dose activity change, negative = inhibition, hits mostly inhibitors; actives 6.9% (n = 320,000); AID 504834, 2011; active means well fitted inhibition curve with a large enough effect; inconclusive means small, poorly fitted or top-dose-only effect, or another doubt; inactive means no such curve, though single readings can be large or run the other way; further: potency means the concentration at half of the fitted maximal effect; on the % scale 0 is the no-effect control and ±100 the full control effect
#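 Luminescence readout: decreased luciferase signal marks inhibited growth of reporter-expressing P. falciparum in infected red cells (2% hematocrit, 0.05% parasitemia final), exposed to compound two generations (96 h, 37 C, 5% CO2).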
# Pf growth 48h: Primary qHTS for delayed death inhibitors of the malarial parasite plastid, 48 hour incubation | P. falciparum luciferase growth in erythrocytes, 48 h | Potency, µM (highest dose often 28.7 µM), without a hit: at the highest dose activity change, negative = inhibition, most hits filed as inhibitors | actives 5.9% (n = 310,000) | AID 504832, 2011; active means well fitted inhibition curve with a large enough effect; inconclusive means small, poorly fitted or top-dose-only effect, or another doubt; inactive means no such curve, though single readings can be large or run the other way; further: potency means the concentration at half of the fitted maximal effect; on the % scale 0 is the no-effect control and ±100 the full control effect
#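 Luminescence readout; reporter = integrated firefly luciferase in P. falciparum. RBC culture at 2% hematocrit, 0.1% parasitemia final, 37 C/5% CO2; decreased signal taken as growth inhibition.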
# NS1 function inh: qHTS Assay for Inhibitors of Influenza NS1 Protein Function; actives 0.4% (n = 270,000); AID 2326, 2010; Potency, µM (series often up to 46.1 µM), for inactives: at the highest dose activity, positive = more growth; further: potency means the concentration at half of the fitted maximal effect; actives are rising curves; nearly all actives have a fitted effect of over 50% in size
#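 Compounds were scored for reversing the slow growth caused by influenza A NS1 in S. cerevisiae, measured by optical density at 600 nm. Assay medium contained 2% galactose at pH 6.0; NS1-free yeast of the same strain were the positive control.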
# The depositor's hits bear a star; i = inactive; ? = inconclusive; . = no result given; [ ] = another dose, or the depositor's remark. Unless noted, the call rests on the fitted dose curve.
SMILES,Shiga toxin inh,SARS PLpro yeast,Cycloheximide cs,Pf growth 96h,Pf growth 48h,NS1 function inh
CCOC(=O)c1c(C)[nH]c(C(=O)OCC(=O)Nc2sccc2C(N)=O)c1C,.,0%,.,?,4.7µM*,.
CC1CCCC(C)N1C(=O)c1cc2ncc(CCCl)cn2n1 (stereo not drawn),22,5%,-1,?,21%,7%
CCOC(=O)C1=C(c2ccccc2)NC(=S)NC1c1cc([N+](=O)[O-])ccc1OC (stereo not drawn),-24,0%,-2,8%,12µM*,7%
O=C(Cn1cnc([N+](=O)[O-])c1)NC1CCCC1,-2,17%,-2,13%,1%,6%
Cc1ccc(NC(=O)c2ccc(=O)[nH]n2)cc1C,100*,12%,48*,100%,80%,3%
COc1cccc(/C=C/C(=O)NCc2cn3cc(Cl)ccc3n2)c1,19,-9%,2,1%,0%,-5%
COc1ccc(NC(=O)CCNS(=O)(=O)c2ccc(Cl)c([N+](=O)[O-])c2)cc1S(N)(=O)=O,-1,0%,-8,?,?,-4%
COc1ccc(Cl)cc1S(=O)(=O)N1CCC(C(=O)NCCC2=CCCCC2)CC1,-19,-4%,-4,0%,-26%,-10%
Cc1ccc(-n2nc(-c3ccc(N)cc3)cc2N)cc1,61*,-20%,32*,?,29%,?
O=C(CSc1ncc(-c2ccc(F)cc2)n1Cc1ccco1)Nc1ccc2c(c1)OCO2,110*,.,39*,.,?,-53%
CC(C)(C)[C@H]1COC(=O)CC/C=C\C[C@@H](CC(=O)N(CCO)Cc2ccccc2)C(=O)N1,.,2%,.,.,.,.
CCc1ccc(NC(=S)N2CCCC2)cc1,78*,2%,36*,-18%,111%,3%
O=C(Nc1cccc2cccnc12)c1ccccc1,43*,.,25*,.,.,.
COc1ccc(Br)cc1C(=O)Nc1cccc2ncccc12,-7,-1%,-1,-7%,1%,-3%
CCOc1ccc(N2C(=O)CSC23CCCCC3)cc1,-5,1%,-3,?,-26%,-4%
COc1ccc(NC(=O)c2nn(C)cc2[N+](=O)[O-])cc1,35,1%,15*,0%,120%,2%
COC(=O)c1[nH]c2ccc(C)cc2c1NC(=O)C(C)N1CCN(C2CCCCC2)CC1 (stereo not drawn),-4,3%,-7,10µM*,?,-10%
COc1ccc(Cc2c(O)nc(SCC(=O)c3ccc(OC)cc3)[nH]c2=O)cc1,-11,0%,-10,-62%[1.15 µM],4%,-2%
CCn1nc(C)c(C(=O)Nc2cc(Oc3cc(C)cc(C)c3)cc([N+](=O)[O-])c2)c1C,-19,-13%,-1,12µM*,?,?
CC1Cc2ccccc2N1C(=S)NC(=O)c1ccco1 (stereo not drawn),23,-1%,6,-4%,26%,.
Cc1nc2scc(-c3ccccc3)c2c(=O)n1N=C1C=CC(=O)C=C1,49*,-2%,25*,1%,54%,-5%
O=S(=O)(NC(=NC1CCCCC1)c1ccccc1)c1ccc(F)cc1,1,1%,2,9.3µM*,?,4%
COc1ccc(NC(=O)c2ccccc2NC(=O)CN2CCCCCC2)cc1,.,0%,.,43%,7%,.
CCCNCC1C(Oc2ccc(Cl)cc2)C(=O)N1c1ccccc1C (stereo not drawn),-15,-8%,-1,7%,10µM*,-16%
CCOc1ccc(NC(=O)COC(=O)CCN2C(=O)C3CC=CCC3C2=O)cc1OCC (stereo not drawn),.,-8%,.,?,?,.
SMILES,Shiga toxin inh,SARS PLpro yeast,Cycloheximide cs,Pf growth 96h,Pf growth 48h,NS1 function inh
CC1(C)CNC(=O)c2sc(N3CCOCC3)nc2C1,-13,.,-3,2%[5.75 µM],?,7%
CCOC(=O)c1sc(NC(=S)NC(=O)c2ccco2)nc1C,50,-14%,42*,?,39%,4%
CCOC(=O)c1c(C)[nH]c(C(=O)Nc2ccc(NC(C)=O)cc2)c1C,-9,-1%,-3,0%,0%,.
CCS(=O)(=O)NCCc1cc2ccc(C)cc2[nH]c1=O,-14,-7%,-2,43%,24%,-6%
Cc1cc(C)c(S(=O)(=O)c2cccc(Cl)c2)c(Cl)n1,27,-2%,22,?,10µM*,.
O=C(NCCN1CCOCC1)c1cc(S(=O)(=O)NCCCN2CCCC2=O)ccc1Cl,21,2%,1,27%,16%,3%
Clc1ccc(OCc2nnc(-c3ccccc3Br)o2)c(Cl)c1,83*,11%,39*,?,71%,-28%
CCS(=O)(=O)Nc1cccc(C2=NN(C(C)=O)C(c3cccs3)C2)c1 (stereo not drawn),5,-2%,1,-2%,1%,-2%
O=C(Nc1ccc(Cl)cn1)c1ccc(Oc2ccccc2)cc1,32*,-16%,34*,?,90%,-29%
CCCCN1C(=O)Cc2c1nc(N)c1c(N)nc(N(CCC)CCC)c(C#N)c21,-9,0%,2,4.1µM*,4.7µM*,9%
Fc1cccc(F)c1-n1c(CN2CCOCC2)csc1=S,22,0%,-6,-22%,13%,.
Nc1cc(-c2ccc(Cl)cc2)nn1-c1ccccc1,72*,-2%,43*,204%,231%,.
CC1CCCCC12NC(=O)N(CC(=O)N1CCN(S(=O)(=O)/C=C/c3ccccc3)CC1)C2=O (stereo not drawn),.,2%,.,?,10µM*,.
COC(=O)c1ccc(/C=C(\C#N)c2ccccn2)cc1,133*,-6%,39*,234%,412%,-5%
Cc1nc(CCNC(=O)c2cc(COc3ccc(F)cc3Cl)on2)sc1C,29,0%,20,22%,17%,-7%
CCCOC(=O)c1c(NC(=O)/C=C/c2cnn(C)c2C)sc(C(=O)OCC)c1C,-8,-23%,-1,?,-19%,11%
CC(C)(C)NC(=O)c1ccccc1NC(=O)C1CCCO1 (stereo not drawn),-1,1%,2,-22%,6%,3%
COc1ccc(CCNC(=O)Cn2cnc3ccccc3c2=O)cc1OC,-1,-32%,-1,10%,7%,-1%
CCOC(=O)Cc1csc(N/N=C\c2cccc(Br)c2)n1,52*,8%,11*,52%,91%,5%
CCCCC(=O)N/N=C/c1ccc(-c2ccc([N+](=O)[O-])cc2)o1,25*,-2%,14,9.3µM*,-24%,-3%
C[n+]1cccc(C2C(C#N)=C(N)Oc3c2ccc2ccccc32)c1 (stereo not drawn),76*,4%,51*,?,0.29µM*,6%
CC(C)NC(=O)/C(C#N)=C/c1ccc(N(C)C)o1,60*,-1%,16*,135%,74%,4%
O=C(Cc1ccc(NC2=NC3CS(=O)(=O)CC3S2)cc1)NCc1ccccc1Cl (stereo not drawn),6,3%,1,87%,4%,2%

# Assay outcomes: PubChem BioAssay, National Center for Advancing Translational Sciences (NCATS)
